Assay outcomes as filed in PubChem BioAssay.
Rows were chosen to be rich in hits. Some 4.1% of all compounds tested hit in one or more screens of this group.
DAX1 inh-1: DAX1 (NR0B1) inhibitors on StAR promoter, primary screen, cell-based, luminescence, SF-1 (NR5A1), full-length DAX-1. HEK293T StAR-luciferase reporter, SF-1/DAX-1 repression relief. inhibition, % at 6.8 µM. 1.1% of 370,000 active;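 active = inhibition above the mean over all tested compounds plus 3 SD, cut at about 3.6% in these data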;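 also: higher inhibition means more luminescence from relief of DAX-1 repression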
DAX1 inh-2: DAX1 (NR0B1) inhibitors, primary screen, cell-based, HEK293, Gal4-DAX1, luciferase luminescence; Nuclear receptor subfamily 0 group B member 1 (Homo sapiens), P51843; AID 504766, 2011; 0.99% of 340,000 active; HEK293 Gal4-DAX1 luciferase reporter; inhibition, % at 6.75 µM;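 active = inhibition above the mean over all tested compounds plus 3 SD, cut at about 4.2% in these data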;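 also: inhibition shows as a rise in luminescence from relieved DAX1 repression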
Target sequence (P51843 207-470 limits assumed): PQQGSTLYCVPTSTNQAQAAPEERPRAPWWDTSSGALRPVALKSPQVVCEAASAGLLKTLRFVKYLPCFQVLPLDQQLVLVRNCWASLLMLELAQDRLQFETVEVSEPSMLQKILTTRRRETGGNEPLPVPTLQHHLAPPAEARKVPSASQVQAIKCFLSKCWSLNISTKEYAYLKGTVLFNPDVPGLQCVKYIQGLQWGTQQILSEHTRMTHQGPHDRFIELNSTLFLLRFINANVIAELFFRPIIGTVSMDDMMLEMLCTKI
ssDAF-12 act: S. stercoralis DAF-12 nuclear receptor activators, primary screen, cell-based, luminescence, HEK293, GRIP1 co-expression, lit1-tk-luc; AID 652126, 2013; Nuclear hormone receptor DAF-12 (Strongyloides stercoralis); 1% of 370,000 active; activation, % at 6.8 µM; HEK293 ssDAF-12/GRIP1 lit1-tk-luc reporter; % of 3 µM dafachronic acid response;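 active = activation above the mean over all tested compounds plus 3 SD, cut at about 0.9% in these data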
hgDAF-12 ag: H. glycines DAF-12 receptor agonists, primary screen, cell-based, luminescence, HEK293, GAL4 fusion, UAS-luciferase. HEK293 GAL4-hgDAF12 UAS-luciferase reporter, agonist luminescence; normalized to butyrate control. activation, % at 6.8 µM. 1.8% of 370,000 active. AID 687014, 2013;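 active = activation above a cutoff set at the mean of all screened compounds plus 3 SD, cut at about 10% in these data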
hcDAF12 agonist: H. contortus DAF-12 nuclear receptor activators, primary screen, cell-based, luminescence, HEK293, lit1-tk-luc reporter; HEK293 hcDAF-12 lit1-tk-luc reporter; 0% DMSO, 100% Δ7-dafachronic acid; activation, % at 6.8 µM; 1.4% of 370,000 active; AID 652067, 2013;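 active = activation above the mean of all tested compounds plus 3 SD, cut at about 5.5% in these data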
A number is an active result; n = inactive; x = not tested or not shown.

SMILES | DAX1 inh-1 | DAX1 inh-2 | ssDAF-12 act | hgDAF-12 ag | hcDAF12 agonist
CCOc1ccc(C(=O)Cc2ccccc2)cc1 | n | n | 1.1 | 12 | n
Cn1/c(=N\NC(=O)c2ccccc2Cl)sc2ccccc21 | n | n | n | 11.9 | n
Cc1cccc(C(=O)NNC(=O)c2ccc(O)cc2)c1 | n | n | n | n | n
CN(C)C(=O)N1CCN(C(=O)[C@H]2O[C@@H](n3ccc(N)nc3=O)[C@H](O)[C@@H]2O)CC1 | n | x | n | n | n
COC(=O)c1ccc2nc(-c3cccc(Cl)c3)c(Cc3ccccc3C(F)(F)F)n2c1 | n | x | n | n | n
O=C(NCCc1c[nH]c2ccccc12)OCc1cn(-c2cccc(Cl)c2)nn1 | n | x | n | n | n
COc1ccc(Cl)cc1-c1nc(SCC(=O)NC(C)C)n[nH]1 | n | n | n | n | n
O=C(Nc1nccs1)c1ccc(N2C(=O)[C@@H]3[C@H](C2=O)[C@H]2C=C[C@@H]3C2)cc1 | n | 4.5 | n | 12 | n
COc1ccc(C2C(C(=O)NCC3CCCO3)CCC(=O)N2c2ccc3c(c2)OCO3)cc1 (configuration not stated) | n | 4.4 | n | n | n
CC(C(=O)Nc1cccnc1)C1Sc2ccccc2NC1=O (configuration not stated) | n | n | n | n | 6.0
Cc1ccc(O)c(C(=O)CC(=O)c2ccc(C(C)(C)C)cc2)c1 | n | n | n | 11.5 | n
COc1ccccc1-c1cccc([C@@H]2C[C@H]3[C@H](CON3C)CN2C)c1 | 3.8 | n | n | n | n
O=C(NNC(=O)C1CC2CCC1C2)c1sc2ccccc2c1Cl (configuration not stated) | n | n | n | 12.9 | n
CCN1CCN(C(=O)c2cc3c(=O)n(C)c4ccccc4c3n2C)CC1 | n | 5.8 | n | n | n
Cc1ccc2cccc(OC(=O)c3cccnc3Oc3ccccc3)c2n1 | n | x | n | n | n
Cn1nc(C(=O)OCC(=O)Nc2ccccc2[N+](=O)[O-])c2ccccc2c1=O | n | n | 1.0 | n | n
CCOC(=O)c1c(C)[nH]c(C(C)=NNC(=O)c2cccs2)c1C | 4.0 | n | n | 12.3 | n
CCN(CC(=O)Nc1ccccc1C(F)(F)F)C(=O)c1oc2ccc(OC)cc2c1C | 4.2 | n | n | n | n
COCC(=O)Nc1ccc2c(c1)[C@@H]1C[C@H](CC(=O)OC)O[C@H](CO)[C@@H]1O2 | n | 4.6 | n | n | n
CC(C)(C)c1cc(-c2ccccc2)no1 | n | n | n | n | n
Cc1ccc(N2N=C(c3ccc(F)cc3)CC2c2ccco2)cc1 (configuration not stated) | n | 5.1 | n | n | n
Cc1sc(=NC(=O)c2ccco2)n(C)c1-c1ccc(F)cc1 | n | n | n | n | n
Cc1ccc(-c2cc(C(=O)NN=Cc3ccc(F)cc3)[nH]n2)cc1C | n | x | n | 11 | n
COc1ccc2c(c1)CC/C(=C/c1cc(OC)c(OC)c(OC)c1)C2=O | n | n | n | n | n
CSc1nc2ccc(S(=O)(=O)N3CCCCC3)cc2s1 | n | n | n | n | n
SMILES | DAX1 inh-1 | DAX1 inh-2 | ssDAF-12 act | hgDAF-12 ag | hcDAF12 agonist
O=C(Nc1nc(-c2cccs2)cs1)c1ccc([N+](=O)[O-])o1 | n | n | 2.0 | n | n
CC(=NNc1cc(C)c2ccccc2n1)c1ccccn1 | n | x | 0.9 | n | n
CC(=O)NNc1ncnc2c1cnn2-c1ccccc1 | n | n | n | n | n
COc1ccc(NC(=O)c2ccco2)cc1NC(=O)COc1ccccc1[N+](=O)[O-] | n | 4.6 | n | n | n
CCOC(=O)CC[C@@H]1CC[C@]2(CCCN(C(=O)c3ccc4ccccc4n3)C2)O1 | n | x | n | n | n
Cc1cnc(NC(=O)c2ccncc2)s1 | n | n | n | n | n
CCCSc1nnc(CSc2ncccn2)n1C | n | n | n | n | 5.9
Cc1ccc(-c2cn3nc(C)c(C)nc3n2)cc1 | n | n | n | n | n
Cc1ccc(-c2cc(C(=O)NN=Cc3sccc3C)[nH]n2)cc1C | n | x | n | n | n
O=C(COC(=O)c1ccc(Sc2ncn[nH]2)c([N+](=O)[O-])c1)Nc1ccc(Cl)c(Cl)c1 | n | x | n | n | n
CCCn1c(-c2ccc[nH]c2=O)nc2cc(C)c(C)cc21 | n | 4.4 | 1.1 | n | n
Cc1cccc2c(N)c3c(nc12)CCCC3 (tested in a mixture with another compound) | n | n | n | n | n
COC(=O)[C@H](C(C)C)N(Cc1cn(Cc2ccc(C)cc2)nn1)S(=O)(=O)c1ccc(F)cc1Br | n | x | n | n | n
Cc1ccc(CN2CC=CCS2(=O)=O)cc1 | n | x | n | n | n
Cc1ccc(OC[C@@H](O)CN2CCC(C(O)(c3ccccc3)c3ccccc3)CC2)cc1 | n | x | n | n | n
O=C(CNC(=O)c1ccc(N2C(=O)c3ccccc3C2=O)cc1)OCC(=O)c1ccc(Cl)cc1 | n | n | 1.7 | n | n
CN1C(=O)c2cc(NC(=O)Cc3ccccc3)ccc2OC[C@H]2O[C@H](CC(=O)O)CC[C@H]21 | n | x | n | n | n
COc1cccc(-c2nc(NCc3cccnc3)c3ccccc3n2)c1O | n | n | n | n | 5.9
Cc1cc(C)nc(SCc2cn3ccccc3n2)n1 | n | n | n | n | n
O=C(NCc1ccc(Cl)c(Cl)c1)O[C@H]1CC[C@@]23CCCN2C(=O)CCC[C@H]3C1 | x | x | n | n | n
Cc1nnc(SCC(=O)Nc2cc(-c3cc(C)c(C)cc3C)nn2-c2ccccc2)s1 | n | n | n | n | n
COC(=O)c1ccc(Cn2nnc3ccccc32)cc1 | n | n | n | n | n
CCOC(=O)[C@@H]1CSCCS(=O)(=O)N1Cc1ccccc1 | n | x | n | n | n
O=C(NCC1CCCO1)Nc1cccc(Cl)c1 (configuration not stated) | n | n | n | n | n
C/C(=N\NC(=O)c1ccco1)c1cc(Cl)sc1Cl | 3.8 | n | n | n | n
COc1ccc(/C=N\NC(=O)CCc2c(C)n[nH]c2C)c(OC)c1OC | n | n | n | n | n
COc1cccc(C(=O)CSc2nccn2C)c1 | n | n | n | n | n
Cc1c(Cl)cccc1NC(CC(=O)c1ccccc1)C(=O)OCC(=O)c1cccs1 (configuration not stated) | n | n | n | n | n
COc1cc(-n2c(C)nc3cc(C(=O)N4CC(C)CC(C)C4)ccc32)cc(OC)c1OC (configuration not stated) | n | x | n | n | n
